# According to the supplement of paper PMC8387472:
# Counter-ions that a name gives are not always drawn. ± gives the standard deviation of the averaged measurements.
# Tested on: mESC LDLR-Dup GFP reporter (SpCas9 MH-deletion repair)
# Assay: fraction of GFP+ cells relative to DMSO control (fold change); higher = more MH-deletion repair to in-frame LDLR (or more editing)
# Conditions: 2 µM; 7 days post-transfection
row,Structure (SMILES),fraction of GFP+ cells
1,Nc1nc(Nc2ccc(S(N)(=O)=O)cc2)nn1C(=O)c1c(F)cccc1F,1 ± 0.15
2,CNNCc1ccc(C(=O)NC(C)C)cc1 [Procarbazine HCl],1.04 ± 0.053
3,C=C1C(=O)O[C@H]2[C@H]1CC/C(C)=C/CC[C@@]1(C)O[C@@H]21 [(-)-Parthenolide],0.606 ± 0.018
4,O=C(Nc1cccc(Cl)c1)Nc1ncc(CCNc2ncnc3ccsc23)s1 [SNS-314 Mesylate],0
5,COc1cc(OCc2cccc(-c3ccccc3)c2C)cc(OC)c1CN1CCCC[C@H]1C(=O)O [pd-1/pd-l1 inhibitor 1],0.898 ± 0.35
6,Nc1ncn([C@@H]2O[C@H](CO)[C@@H](O)[C@H]2O)c(=O)n1 [Azacitidine],1.1 ± 0.089
7,O=C(Nc1ccccc1-c1cn2c(CN3CC[C@@H](O)C3)csc2n1)c1ccc2ccccc2c1,1.45 ± 0.4
8,O=C(O)COc1ccc(Br)cc1C=C1SC(=S)N(Cc2cccnc2)C1=O [Skp2 inhibitor C1 (SKPin C1)],0.783 ± 0.085
9,CC1=C(C(=O)Nc2ccc3[nH]ncc3c2)C(c2ccc(F)cc2)NC(=O)N1 (stereo not given),1.53 ± 0.42
10,O=C(NCc1cccc(O)c1)Nc1nc(-c2ccncc2)cs1,1.11 ± 0.49
11,C#Cc1cccc(Nc2ncnc3cc(OC)c(OCCCCCCC(=O)NO)cc23)c1,0.66 ± 0.054
12,CO[C@@H]1[C@@H](OC(N)=O)[C@@H](O)[C@H](Oc2ccc3c(O)c(NC(=O)c4ccc(O)c(CC=C(C)C)c4)c(=O)oc3c2C)OC1(C)C [Novobiocin Sodium],1.09 ± 0.072
13,O=C(O)[C@]1(Cc2cccc(Nc3nccs3)n2)CC[C@@H](Oc2cccc(Cl)c2F)CC1,1.82 ± 0.2
14,O=c1[nH]nc2c3c(cccc13)N=C(CN1Cc3ccccc3C1)N2,0.38 ± 0.041
15,NC(=O)c1ccc(I)c([N+](=O)[O-])c1 [Iniparib (BSI-201)],1.03 ± 0.039
16,C#CCC(Cc1cnc2nc(N)nc(N)c2n1)c1ccc(C(=O)N[C@@H](CCC(=O)O)C(=O)O)cc1 (stereo not given in full) [Pralatrexate],1.43 ± 0.46
17,NC(=O)C1CCCc2c1[nH]c1ccc(Cl)cc21 (stereo not given) [Selisistat (EX 527)],1.18 ± 0.47
18,Nc1cc(F)ccc1NC(=O)/C=C/c1cnn(C/C=C/c2ccccc2)c1,0.555 ± 0.17

row,Structure (SMILES),fraction of GFP+ cells
1,O=P(O)(O)C(O)(Cn1ccnc1)P(=O)(O)O [Zoledronic Acid Monohydrate],1.07 ± 0.25
2,CC(C)[C@H](CO)Nc1nc(Nc2cccc(Cl)c2)c2ncn(C(C)C)c2n1 [Purvalanol A],0.716 ± 0.095
3,Cn1cc(C(=O)Nc2ccc3c(c2)OCCO3)c2ccccc2c1=O,1.33 ± 0.53
4,COc1c(N2CCNC(C)C2)c(F)cc2c(=O)c(C(=O)O)cn(C3CC3)c12 (stereo not given) [Gatifloxacin],0.995 ± 0.12
5,Cc1ccc(CNc2ncnc3ccc(-c4ccc(CO)o4)cc23)o1,1.08 ± 0.19
6,CC(C)NC(=O)COc1cccc(-c2nc(Nc3ccc4[nH]ncc4c3)c3ccccc3n2)c1,1.21 ± 1.4
7,CCc1c(Cl)c(O)c(Cl)c(O)c1C(=O)O[C@H]1[C@H](O)[C@H](OC)[C@H](OC/C2=C\C=C\C[C@H](O)/C(C)=C/[C@H](CC)[C@@H](O[C@@H]3OC(C)(C)[C@@H](OC(=O)C(C)C)[C@H](O)[C@@H]3O)/C(C)=C/C(C)=C/C[C@@H]([C@@H](C)O)OC2=O)O[C@@H]1C [Fidaxomicin],2.81 ± 0.44
8,Cc1cc(O)c2c(c1)C(=O)c1cc(O)cc(O)c1C2=O [Emodin],1.12 ± 0.16
9,O=c1c(-c2ccc(O)cc2)coc2cc(O)ccc12 [Daidzein],0.115 ± 0.039
10,N=C(NOCC(O)CN1CCCCC1)c1cccnc1 (stereo not given),0.805 ± 0.12
11,N#Cc1ccc2ncnc(NCCc3ccccc3)c2c1 [Senexin A],0.863 ± 0.11
12,O=C(O[C@@H]1Cc2c(O)cc(O)cc2O[C@@H]1c1cc(O)c(O)c(O)c1)c1cc(O)c(O)c(O)c1 [(-)-Epigallocatechin Gallate],0.828 ± 0.097
13,O=C(O)c1cc(I)ccc1NC(=O)[C@H](Cc1ccccc1)NCc1ccccc1,1.89 ± 0.36
14,COc1cc2c(Nc3ccc(NC(=O)c4ccccc4)cc3)ncnc2cc1OCCCN1CCOCC1,0.59 ± 0.2
15,CO[C@H]1/C=C/O[C@@]2(C)Oc3c(C)c(O)c4c(O)c(c5c(nc6cc(C)ccn65)c4c3C2=O)NC(=O)/C(C)=C\C=C\[C@H](C)[C@H](O)[C@@H](C)[C@@H](O)[C@@H](C)[C@H](OC(C)=O)[C@@H]1C [Rifaximin],0.938 ± 0.38
16,NC(=O)c1nc(F)cnc1O [Favipiravir (T-705)],0.826 ± 0.25
17,CN1CCN(Cc2ccc(NC(=O)Nc3ccc(Oc4ccnc(N)n4)cc3)cc2C(F)(F)F)CC1,0.335 ± 0.13
